# In PubChem BioAssay AID463173 (ICCB-Longwood Screening Facility, Harvard Medical School, 2010):
# In all, about 52,000 compounds went through this assay and about 4,300 (8.3%) were called active. Rule as the data show it: active = survival mostly below about 52% (no sharp cut-off); inactive = mostly above about 56%. What follows is part of a selection rich in actives, with near analogues and random picks from the rest.
# Test system: DeltatarO mutant
# Assay: S. aureus survival, RN4220 and DeltatarO strains – OD600, teichoic acid synthesis inhibitors, primary screen (AID 463173)
# Settings: S. aureus RN4220 wild type/DeltatarO growth, OD600, 18 h, active compounds read low, screened at 18.75 µg/mL (by protocol)
row,Compound,survival
1,Cc1c(C(=O)NCc2ccccc2Br)oc2ccc3c(c12)C(=O)CC(C)(C)O3,83% (inactive)
2,CCNc1nc(Cl)nc(NC2CCCCC2)n1,90% (inactive)
3,Cc1cc2nc(-c3cccc(NC(=O)COc4ccc(C(C)C)cc4)c3)oc2cc1C,50% (inactive)
4,CCN(Cc1ccccc1)C(=O)c1nn(-c2ccc(OC)cc2)c(=O)c2c1c1ccccc1n2C,68% (inactive)
5,CC(C)(Cc1nc2ccccc2[nH]1)c1nc2ccccc2[nH]1,97% (inactive)
6,CCS(=O)(=O)c1ncc(Cl)c(C(=O)Nc2ccc(S(=O)(=O)N(C)c3ccccc3)cc2)n1,0% (active)
7,Cc1cc(C)c2oc(C(=O)Nc3sc4c(c3C(=O)NCc3ccco3)CCCC4)cc(=O)c2c1,82% (inactive)
8,COc1ccc(NC(=O)c2cn(-c3ccccc3)nc2-c2ccc(C)cc2)cc1,63% (inactive)
9,COc1cccc(OC(=O)CSc2nnc(-c3ccc4c(c3)OCO4)o2)c1,59% (inactive)
10,Cc1cc(C(=O)NCc2ccccc2Cl)c2c(C)nn(-c3cccc(F)c3)c2n1,68% (inactive)
11,CCn1c(C(=O)NCc2ccccc2C)cc2oc3ccccc3c21,14% (active)
12,COc1cccc(C(=O)Nc2ccc(-c3cc(C(F)(F)F)nn3-c3ccccc3)cc2)c1,46% (inactive)
13,Cc1ccc(NC(=O)Cn2nnc3sc(-c4ccccc4)cc3c2=O)cc1Cl,52% (inactive)
14,COc1cccc(-c2nc(CS(=O)(=O)CC(=O)Nc3cccc(C(C)=O)c3)c(C)o2)c1,71% (inactive)
15,Cc1ccc(NC(=O)c2c(NC(=O)Cc3ccccc3)sc3c2CCC3)cc1,24% (active)
16,COc1ccc(-c2nc(CSCC(=O)N3CCN(c4cc(Cl)ccc4C)CC3)c(C)o2)cc1,-4% (active)
17,CCCN1CC=C2C(C1)C(c1ccc(C(=O)OC)cc1)C(C#N)=C(N)C2(C#N)C#N (stereo not given),51% (active)
18,O=C(NCc1cccs1)c1ccc2c(c1)sc1nc(-c3ccc(F)cc3)cn12,71% (inactive)
19,COc1ccc(NC(=O)CC2C(=O)N(c3cccc(OC)c3)C(=O)N2Cc2cccnc2)cc1 (stereo not given),94% (inactive)
20,CCOc1ccc(NC(=O)CSc2nc3c(oc4ccccc43)c(=O)n2CCOC)cc1,74% (inactive)
21,Cc1ccc(Cc2nc3ccccc3nc2SCC(=O)NCCC(C)C)cc1,112% (inactive)
22,Cc1ccc(S(=O)(=O)Nc2nc3c(s2)C(=O)CC(C)(C)C3)cc1,91% (inactive)
23,CCOc1ccc(N(Cc2ccccc2)C(=O)c2nc(SCC)ncc2Cl)cc1,106% (inactive)

row,Compound,survival
1,CC1CN(C(=O)C(C)Sc2nc(-c3ccccc3)cc(C(F)(F)F)n2)CC(C)O1 (stereo not given),78% (inactive)
2,O=C(Nc1ccc(OC(F)(F)F)cc1)c1noc2c1CCCC2,65% (inactive)
3,CCOc1ccc(S(=O)(=O)c2cc3cccc(OCC)c3oc2=O)cc1,100% (inactive)
4,CCCCN(C)C(=O)CSc1c2c(nc3ccc(Cl)cc13)CCCC2,-2% (active)
5,CSc1ccc(C2c3[nH]c4ccccc4c3CCN2C(=O)CCc2ccccc2)cc1 (stereo not given),87% (inactive)
6,Cc1ccc(OCCCCn2c(-c3ccc(Cl)cc3)nc3ccccc3c2=O)cc1,68% (inactive)
7,O=C(Cn1nc(-c2ccc(Cl)cc2)c2ccccc2c1=O)Nc1cccc(Br)c1,28% (active)
8,CC1CCN(S(=O)(=O)c2ccc3c(c2)N(CC(=O)NCCc2ccc(Cl)cc2)C(=O)CO3)CC1,87% (inactive)
9,Fc1ccc(-c2nc(Nc3ccc(F)c(Cl)c3)nc3c2COc2ccccc2-3)cc1,55% (inactive)
10,CCOC(=O)C1CCN(c2nc(-c3ccc(Br)cc3)nc3ccccc23)CC1,83% (inactive)
11,Cc1cccc(-n2c(CCN3C(=O)c4ccccc4C3=O)nc3ccccc3c2=O)n1,87% (inactive)
12,Cn1c(=O)c(=O)n(C)c2cc(S(=O)(=O)CCC(=O)Nc3ccc(F)cc3)ccc21,83% (inactive)
13,C=CCc1c(C)nc2nc(SCC(=O)Nc3ccc(C)c(C)c3)nn2c1C,75% (inactive)
14,CCCOC(=O)c1c(NC(=O)c2cc3ccccc3c(=O)o2)sc2c1CCC(C)C2 (stereo not given),112% (inactive)
15,CC1=C(c2ccc(C(C)C)cc2)S(=O)(=O)N=C1N1CCC(C(=O)NCc2ccco2)CC1,79% (inactive)
16,Cc1ccc(Cn2ccnc2SCC(=O)Nc2ccc3c(c2)OCO3)cc1,92% (inactive)
17,COc1ccc(CC(=O)Nc2sc3c(c2C(=O)Nc2cccc(C)c2)CCCCC3)cc1,43% (active)
18,CCc1ccc(-n2nc(C)c3c(C(=O)Nc4cc(OC)cc(OC)c4)cc(C)nc32)cc1,102% (inactive)
19,O=C(Cn1cc(C(=O)c2ccco2)c2ccccc21)Nc1ccccc1Cl,80% (inactive)
20,CCOC(=O)c1[nH]c(C)c(CCC(=O)NCc2cccc(Cl)c2)c1C,76% (inactive)
21,CN(C)c1ccc(C(CNC(=O)Cc2ccc(Cl)cc2)N2CCOCC2)cc1 (stereo not given),63% (inactive)
22,Cc1c(Cl)cccc1NC(=O)CN1C(=O)COc2ccc(S(=O)(=O)N3CCOCC3)cc21,88% (inactive)
23,Cc1ccc(NC(=O)C(=O)NCCc2sc(-c3ccc(Cl)cc3)nc2C)cc1C,104% (inactive)

row,Compound,survival
1,Cc1ccc(CNCc2cccn2-c2nnc(N3CCCC3)s2)cc1,86% (inactive)
2,COc1cccc(-n2c(-c3ccc(C)cc3)cc3c2CC(C)(C)CC3=O)c1,18% (active)
3,CCOc1ccc(Br)cc1C1C(C(=O)OC)=C(C)NC2=C1C(=O)c1ccccc12 (stereo not given),48% (inactive)
4,O=c1c(=O)n(Cc2c(F)cccc2Cl)ccn1Cc1ccccc1,82% (inactive)
5,Cc1oc2ncn(CC(C)C)c(=O)c2c1C(=O)Nc1cc(F)ccc1F,65% (inactive)
6,O=C(Nc1ccc(Cl)c(-c2nc3ccccc3o2)c1)c1ccc(-c2cccc([N+](=O)[O-])c2)o1,37% (active)
7,COc1cc2ccccc2cc1C(=O)Nc1ccc2oc(-c3ccccc3)nc2c1,8% (active)
8,CCOC(=O)N1CCN(Cc2nc3cc([N+](=O)[O-])ccc3n2C(C)C)CC1,92% (inactive)
9,Cc1cccc(NC(=O)C2CCCN(S(=O)(=O)c3cccc4nonc34)C2)c1 (stereo not given),92% (inactive)
10,Cc1ccc(S(=O)(=O)CC(=O)Nc2sc3c(c2C#N)CCCC3)cc1,119% (inactive)
11,Cc1cc(C)c2c(CC(=O)N(Cc3ccc(Cl)cc3)Cc3ccco3)coc2c1,57% (inactive)
12,CC(Oc1ccc(F)cc1)C(=O)Nc1nc(-c2ccc(F)cc2)ns1 (stereo not given),-2% (active)
13,Cc1cc(C)nc(SCC(=O)Oc2ccc3oc(=O)cc(C)c3c2)n1,95% (inactive)
14,Cc1ccc(S(=O)(=O)c2cn(Cc3cccc(C)c3)c3cc4c(cc3c2=O)OCO4)cc1,101% (inactive)
15,O=C(Nc1ccc(Cl)cc1)C1CCN(S(=O)(=O)c2ccc(Br)s2)CC1,47% (active)
16,CCOc1cc(-c2nnc(SCC(=O)NCCCOC)nc2-c2ccc(OC)c(OCC)c2)ccc1OC,73% (inactive)
17,CCNC1CC(=O)N(c2ccc(C(=O)OCC)cc2)C1=O (stereo not given),112% (inactive)
18,O=C(Nc1ccc2nn(-c3ccccc3)nc2c1)c1ccccc1,97% (inactive)
19,Cc1csc(-c2cc3ccccc3oc2=O)n1,85% (inactive)
20,CCCCNC(=O)c1ccc2c(c1)N(Cc1ccc(F)cc1)C(=O)c1ccccc1S2=O (stereo not given),65% (inactive)
21,O=C(CSc1nnc(Cc2ccccc2)o1)N(c1ccccc1)c1ccccc1,78% (inactive)
22,CC(=O)c1c(C)oc2ccc(N(C(=O)Oc3ccccc3)S(=O)(=O)c3ccc(Cl)cc3)cc12,75% (inactive)
23,CCc1ccc(CNC(=O)c2cnc(N3CCCCC3)c3ccccc23)cc1,94% (inactive)

row,Compound,survival
1,Clc1ccccc1-c1nnc(SCc2nc(-c3ccccc3)no2)n1-c1ccccc1,52% (inactive)
2,Cc1cccc(C(=O)Nc2sc3c(c2C(=O)Nc2ccccc2)CCC3)c1,66% (inactive)
3,CC(C)COc1ccc(-c2nnn(CC(=O)N3C(C)CCCC3C)n2)cc1 (stereo not given),69% (active)
4,COc1ccc(CNC(=O)c2ccc3nc(CCc4ccccc4)oc3c2)c(OC)c1,135% (inactive)
5,Cc1ccc2c(c1)N(CC(=O)NCCc1ccccc1)C(=O)CO2,45% (inactive)
6,COc1ccc(-n2cc(C(=O)NCc3cccc(OC)c3)c3ccccc3c2=O)cc1,110% (inactive)
7,Cc1ccc2c(=O)c(C(=O)c3ccc(F)cc3)cn(CC(=O)Nc3ccc4c(c3)OCCO4)c2n1,77% (inactive)
8,Cc1ccc(-c2nc3ncccc3o2)cc1NC(=O)c1ccccc1Br,53% (inactive)
9,O=S(=O)(c1ccc2nc(Nc3cccc(F)c3)ccc2c1)N1CCCC1,72% (inactive)
10,COc1ccc(OCC(=O)Nc2cc(-c3nc4ccccc4o3)ccc2Cl)cc1,70% (inactive)
11,CCOC(=O)c1ccc(N2CCN(c3cccc(OC)c3)CC2)c(NC(=O)Nc2ccc(OCC)cc2)c1,-5% (active)
12,O=C(c1ccco1)N1CCN(c2c3c(nc4cc(-c5cccc(F)c5)nn24)CCCC3)CC1,70% (inactive)
13,Cc1cccc(Cn2c(SCc3ccc(C(=O)NC4CCCCC4)cc3)nc3ccncc32)c1,75% (inactive)
14,Cc1cccc(NC(=O)Cn2nnc(C(=O)Nc3ccccc3Br)c2N)c1C,8% (active)
15,Cc1cc(C)c(NC(=O)CSc2nc3ccccc3nc2N2CCCCC2)c(C)c1,39% (active)
16,Cc1ccc(-n2ncc3c(NC4CCCCC4)ncnc32)cc1,88% (inactive)
17,COc1cccc2c1Oc1ncccc1N(C(=O)CCC(=O)NCc1ccc(OC(C)C)cc1)C2,83% (inactive)
18,Cc1ccc2c(CC(=O)Nc3ccc(S(=O)(=O)N4CCCCC4C)cc3)coc2c1C (stereo not given),53% (inactive)
19,O=C1CC(c2nc(-c3ccccc3)no2)CN1c1ccc2c(c1)OCCO2 (stereo not given),93% (inactive)
20,COc1ccc(CCNC(=O)CCc2c(C)nc3cc(-c4ccccc4OC)nn3c2C)c(OC)c1,54% (active)
21,O=C(COC(=O)CCCC1=NS(=O)(=O)c2ccccc2N1)Nc1ccc(Br)cc1,72% (inactive)
